Results taken from PubChem BioAssay (NCI).
The panel holds about 83,000 compounds, 20% with a hit somewhere; the sample as a whole holds those more often.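 Growth was measured after 48 h exposure to one concentration of compound in 96-well plates. Values under 10 count as active.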 Unmarked numbers belong to inactive results. The source made the active and inactive calls.

How the values were obtained:
Assay in all cases: NCI-60 one-dose screen, 48 h (100 = growth as untreated, 0 = no growth, -100 = all killed)
Conditions in all cases: 10 µM unless noted
SR leukemia = tested on: SR leukemia
OVCAR-8 ovarian = tested on: OVCAR-8 ovarian
OVCAR-5 ovarian = tested on: OVCAR-5 ovarian
OVCAR-4 ovarian = tested on: OVCAR-4 ovarian
SK-OV-3 ovarian = tested on: SK-OV-3 ovarian
IGROV1 ovarian = tested on: IGROV1 ovarian
OVCAR-3 ovarian = tested on: OVCAR-3 ovarian
HS 578T breast = tested on: HS 578T breast
NCI/ADR-RES ovarian = tested on: NCI/ADR-RES ovarian
T-47D breast = tested on: T-47D breast
BT-549 breast = tested on: BT-549 breast
MDA-MB-435 melanoma = tested on: MDA-MB-435 melanoma
SW-620 colon = tested on: SW-620 colon
MCF7 breast = tested on: MCF7 breast
HCT-116 colon = tested on: HCT-116 colon
HCC-2998 colon = tested on: HCC-2998 colon
KM12 colon = tested on: KM12 colon

SMILES	growth (SR leukemia)	growth (OVCAR-8 ovarian)	growth (OVCAR-5 ovarian)	growth (OVCAR-4 ovarian)	growth (SK-OV-3 ovarian)	growth (IGROV1 ovarian)	growth (OVCAR-3 ovarian)	growth (HS 578T breast)	growth (NCI/ADR-RES ovarian)	growth (T-47D breast)	growth (BT-549 breast)	growth (MDA-MB-435 melanoma)	growth (SW-620 colon)	growth (MCF7 breast)	growth (HCT-116 colon)	growth (HCC-2998 colon)	growth (KM12 colon)
C=CC(=O)NCc1ccc(Nc2nccc(-c3ccc(N4CCCC4)c(C#N)c3)n2)cc1	5.13% (active)	30.8%	75.3%	16.2%	29.6%	25.2%	33.4%	25.4%	34.4%	71%	-10.3% (active)	10.1%	43.9%	14.3%	22.2%	71.3%	–
COC(=O)c1c2c(c(C)[n+]([O-])c1C)C(=O)C=C(NCc1ccc(OC)cc1)C2=O	-0.642% (active)	1.17% (active)	-54.6% (active)	-98.5% (active)	8.27% (active)	-61.5% (active)	-40.5% (active)	-10.2% (active)	-7.81% (active)	-31% (active)	-88.8% (active)	-91.6% (active)	0.249% (active)	-55.1% (active)	-11.6% (active)	–	-3.93% (active)
N#Cc1nc(-c2ccccc2)oc1S(=O)(=O)N1CCOCC1	1.09% (active)	59.8%	103%	84.2%	103%	88.5%	15%	107%	98.7%	65.4%	–	89.4%	56.6%	32.5%	19.9%	104%	97.8%
CN(C)CCCn1c2c(c3ncccc3c1=O)C(=O)c1ccccc1-2	15.2%	31.3%	46.5%	61.8%	69.6%	43.8%	57.4%	75.8%	42.7%	47.8%	67.3%	64%	24%	11.8%	11.2%	63.9%	40.9%
CCOC(=O)Cn1c(O)c(N=Nc2ccc(S(N)(=O)=O)cc2)c2cc(Br)ccc21	75.3%	56.5%	85.9%	31.2%	81.9%	73%	84.9%	89.7%	89.7%	78.1%	119%	92%	62.7%	84%	13.9%	95.5%	70.7%
N#Cc1cccc(F)c1	98.1%	109%	83.1%	118%	111%	106%	126%	107%	104%	101%	111%	105%	109%	112%	106%	–	110%
CN1C(=O)N(C)C2Nn3c(s/c(=C\c4ccc(C(F)(F)F)cc4)c3=O)=NC21 (centres undefined)	96.9%	108%	103%	102%	111%	101%	106%	105%	99.8%	107%	113%	91.4%	101%	92%	107%	113%	99.7%
Cc1cccc2c1NC(=O)C2(c1ccc(O)cc1)c1ccc(O)cc1	89%	4.88% (active)	75.9%	-16% (active)	89.5%	45.7%	25.6%	-5.53% (active)	11%	-18.8% (active)	-35.9% (active)	105%	103%	1.54% (active)	68.7%	42.9%	60.1%
O=C1c2cc(Cl)ccc2S(=O)(=O)c2c(NCCCNCCO)nc3ccccc3c21	-9.98% (active)	-5.81% (active)	-18% (active)	-32.2% (active)	75.7%	8.88% (active)	-91.9% (active)	-2.81% (active)	40.6%	-60% (active)	21.7%	2.67% (active)	-74.6% (active)	-16.2% (active)	-78% (active)	–	–
O=CC1(C2(C=O)c3ccccc3-c3ccccc32)c2ccccc2-c2ccccc21	-32.3% (active)	-49.9% (active)	-40.9% (active)	-76.4% (active)	-65% (active)	-76.4% (active)	-74.7% (active)	-4.62% (active)	-14% (active)	-51% (active)	-74.3% (active)	-57.9% (active)	-29.2% (active)	-52.4% (active)	-60.6% (active)	-41.5% (active)	-44.5% (active)
CCNC(=O)c1[nH]cc(-c2ccccc2)c1-c1cc(OC)c2c(c1OC)OCO2	93%	98.9%	98.5%	98.6%	90.3%	88.5%	104%	93.2%	93%	87%	98.4%	103%	97.6%	101%	90.7%	–	121%
CCOC(=O)c1c(C)nc2c(c1N)CC(=O)N2Cc1cc(F)cc(Cl)c1	75.3%	95.9%	97.5%	67.5%	115%	102%	93.8%	108%	–	76.3%	96.3%	92%	103%	84.9%	79.9%	113%	97%
N#C/C(=C\c1ccc(-c2ccc(Cl)cc2)o1)C(=O)Nc1ncc(Cc2ccc(Cl)cc2)s1	8.8% (active)	8.41% (active)	29.7%	-56.9% (active)	58.9%	28.3%	-49.8% (active)	25.6%	26.2%	14.3%	58.2%	21.2%	13.7%	45.9%	3.14% (active)	77.5%	36.8%
O=C1NCCC12CCN(c1c(Cl)cncc1-c1ccc(O)cc1)CC2	94.3%	89.1%	83.6%	105%	85.4%	69.2%	104%	101%	91.8%	93.7%	114%	100%	99.6%	95.4%	97.3%	120%	105%
N#C/C(=C/c1ccc([N+](=O)[O-])cc1)n1nnc2cc(F)c(F)cc21	2.33% (active)	37.5%	108%	86.5%	116%	73.6%	30.6%	80.6%	76.2%	11.6%	77.3%	64.2%	59.7%	8.8% (active)	5.65% (active)	70.5%	13.1%
NC(=O)CCC(C(=O)O)N1C(=O)c2ccc(O)cc2C1=O (centres undefined)	139%	106%	131%	123%	-100% (active)	105%	97.6%	107%	132%	102%	101%	94%	111%	105%	109%	–	103%
O=C(NCc1ccccc1)Nc1ccccc1CNc1nc(Nc2ccc(OCCN3CCCC3)cc2)ncc1Cl	7.02% (active)	89.9%	112%	81.2%	99.3%	100%	104%	98%	92.2%	104%	96.3%	82.9%	77.1%	65.9%	95.5%	96.9%	94.2%
CCOC(=O)C#Cc1c(C(=O)OCC)nnn1[C@@H]1O[C@H](CO)[C@H]2OC3(CCCCC3)O[C@H]21	-8.98% (active)	95.3%	105%	56%	98.1%	96%	4.07% (active)	89.7%	100%	13.2%	94.2%	79.7%	-70.9% (active)	8.45% (active)	66.5%	85.4%	94.5%
CN1CCN(C(=O)OCc2ccc3c(Cl)cc(Cl)c(O)c3n2)CC1	14%	45.1%	106%	46.8%	88.7%	56.6%	50.9%	80.2%	15%	58.6%	87%	60.5%	52.4%	43.6%	32.9%	74.4%	48.7%
COc1cc(-c2cc(-c3ccc(N(C)C)cc3)nc(N3CCC(O)CC3)c2C#N)cc(OC)c1OC	13.4%	16.4%	20.6%	50.8%	35.3%	7.25% (active)	-14.6% (active)	17%	–	8.21% (active)	30.6%	-18.5% (active)	21.1%	0.557% (active)	-38.9% (active)	–	-0.387% (active)
O=C1N(Cc2ccccc2Cl)c2ccccc2C12NN=C(c1cccc(Cl)c1)S2 (centres undefined)	-1.58% (active)	-23.5% (active)	9.45% (active)	-13.9% (active)	-5.89% (active)	20.2%	4.87% (active)	3.21% (active)	-17% (active)	6.86% (active)	-20% (active)	2.22% (active)	9.59% (active)	1.43% (active)	9.78% (active)	-61% (active)	21.4%
C/C(=N\NC(=O)c1ccccc1O)c1cccc(/C(C)=N/NC(=O)c2ccccc2O)n1	16.6%	32.3%	78.9%	35.4%	45.6%	61.8%	9.77% (active)	69.3%	–	41.8%	-2.08% (active)	40%	31.2%	44.3%	27.1%	18.4%	22.6%
CCN(c1ccc(Cl)cc1)c1nc(-c2ccc([N+](=O)[O-])cc2)cs1	83.4%	103%	103%	92.7%	95.7%	73%	102%	87%	101%	77.2%	115%	103%	91.7%	–	97.9%	98.7%	–
O=C1/C(=C/c2ccc(Cl)c(Cl)c2)CN(C(=O)C(Cl)Cl)C/C1=C\c1ccc(Cl)c(Cl)c1	4.68% (active)	0.621% (active)	-69.1% (active)	-16.8% (active)	25.2%	-74.3% (active)	-97.9% (active)	-5.11% (active)	3.64% (active)	-36.7% (active)	-58.5% (active)	-68.7% (active)	-71.5% (active)	-57.7% (active)	-92.5% (active)	-88.8% (active)	-71.2% (active)
C[C@H](NC(=O)[C@@H](C)N)[C@H](Oc1ccc2c(cnn2-c2ccc(F)cc2)c1)c1ccc2c(c1)OCCO2	-41.9% (active)	57.8%	64.7%	60.7%	49.2%	40.9%	55.8%	64.8%	–	36.2%	32.9%	45.4%	62%	46.4%	38.6%	28.1%	36.1%
CCS/C(Nc1ccccc1)=C(\C#N)C(=O)N/N=C/c1ccc(Cl)cc1Cl	19.5%	28.6%	72.5%	56.5%	15.5%	49.1%	1.46% (active)	-6.44% (active)	10.8%	17.8%	45.4%	-34.5% (active)	–	19.3%	17.5%	48.4%	28%
CCN1C(=O)N(CC)C2C1NN=c1s/c(=C\c3ccc(Cl)cc3Cl)c(=O)n12 (centres undefined)	12.3%	10.8%	28.2%	46.1%	29.2%	13.4%	-43.3% (active)	15.8%	5.65% (active)	58.8%	15.9%	-24.8% (active)	20.5%	14%	9.71% (active)	7.2% (active)	7.47% (active)
COc1cc(-c2nc(SCC(C)C)nc(Nc3cccc4ccccc34)c2C#N)cc(OC)c1OC	40.7%	92.1%	109%	87.6%	110%	–	117%	106%	–	70.3%	110%	99.3%	95.3%	94%	37.7%	118%	97.5%
CC(C)(C)n1cc(-c2ccnc(NCCNS(=O)(=O)c3cccc4ccccc34)c2)c(-c2cccc(F)c2)n1	-20.7% (active)	7.39% (active)	-15% (active)	-0.264% (active)	6.65% (active)	4.03% (active)	-68.6% (active)	-35.7% (active)	-9.97% (active)	-12.6% (active)	-80.9% (active)	-31.8% (active)	–	-35% (active)	-87.2% (active)	-41.8% (active)	-14% (active)
